Inconclusive results are not listed. A call without a number means that no potency is given here. Calls of active or inactive are those of the source. Unless noted, calls come from the whole dose curve; as a rule, active = well fitted curve in the direction sought with a large enough effect; inconclusive = small, poorly fitted or top-dose-only effect, or another doubt; inactive = no such curve, though single readings can be large; an effect the other way counts as inactive or inconclusive.
Tests used:
[1] = molecular target: Peptidyl-prolyl cis-trans isomerase NIMA-interacting 1 (Homo sapiens) (UniProt Q13526); assay: qHTS Validation Assay to Find Inhibitors of Pin1 (AID 504536; active = well fitted inhibition curve with a large enough effect in the polarisation, with a control signal flat, not every such curve was filed as active; the % refers to the polarisation; note: potency is the fitted concentration of half-maximal effect); settings: Pin1 fluorescence polarization peptide binding assay; series mostly up to 57.5 µM
Method in brief: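 Fluorescence polarization competition: compounds (titration) displace HiFluor-488-labeled Pin1-1b peptide from Pin1 (0.3 uM final) in pH 7.5 HEPES buffer with DTT, 10 min at room temperature; %Activity normalized to no-enzyme wells, curves fitted.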

[2] = molecular target: Phosphoglycerate kinase, glycosomal (Trypanosoma brucei brucei) (UniProt P07378); assay: qHTS Validation Assay to Find Inhibitors of Phosphoglycerate Kinase (AID 504547); settings: enzymatic PGK inhibition, coupled luminescence read-out; series mostly up to 57.5 µM; note: potency is the fitted concentration of half-maximal effect
Method in brief: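 Compounds are pinned into the substrate/PGK mixture, and GAPDH (100nM final) is added to start the reaction by producing 1,3-BPG. After 60 minutes at room temperature, Kinase-Glo Plus is added and luminescence is measured 10 minutes later.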

[3] = molecular target: Ubiquitin carboxyl-terminal hydrolase 1 (Homo sapiens) (UniProt O94782); assay: Inhibitors of USP1/UAF1: Pilot qHTS (AID 504865); settings: purified USP1/UAF1, Ub-rhodamine cleavage fluorescence; series mostly up to 114 µM; note: nearly all actives have a fitted effect of over 35% in size; note: potency is the fitted concentration of half-maximal effect
Method in brief: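 1nM USP1/UAF1 + cpd, 15 min RT; start w/ Ub-Rho 150nM final; kinetic FL 480/540 nm, 6 reads q60 s. Buffer 50mM HEPES pH 7.8, 0.5mM EDTA, 1mM TCEP, 0.01% Tween-20, 0.1 mg/ml BSA.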

[4] = qHTS for Inhibitors of ATXN expression: Validation of Cytotoxic Assay (AID 588349); settings: cytotoxicity counter-screen for ATXN expression inhibitors, cell viability; series mostly up to 57.1 µM
Method in brief: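 Toxicity of test compounds toward HEK293 cells is scored from cellular ATP content measured by CellTiter Glo. Cells receive titrated doses and incubate 72 hr at 37 degrees C beforehand.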

[5] = qHTS for Inhibitors of ATXN expression: Validation (AID 588378); settings: cell-based ATXN2 expression reporter assay, luminescence; series mostly up to 57.1 µM; note: nearly all actives have a fitted effect of over 75% in size
Method in brief: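 Cells: HEK293-ATXN2-FFLuc, phenol-red free DMEM, 2 h attachment. Compound pin-transfer, 24 h, 37 degrees C, 5% CO2. CellTiter-Fluor 30 min, Ex405/Em525; Bright-Glo 5 min, luminescence 2 s exposure.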

[6] = molecular target: phosphoglycerate mutase (Leishmania major) (UniProt Q4Q090); assay: qHTS Validation Assay to Find Inhibitors of Phosphoglycerate Mutase (AID 504548); settings: biochemical enzyme activity; Potency: inhibition qHTS; series mostly up to 57.5 µM
Method in brief: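 Lm PGAM 1.25nM final; 100 mM TEA pH 7.6, 5 mM MgCl2, 0.01% Tween-20; 45 min RT; Kinase-GloPlus, 10 min; end-point luminescence. Enzyme-free wells as negative controls.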

Phosphoglycerate kinase, glycosomal (Trypanosoma brucei brucei), sequence (P07378 whole entry, looked up): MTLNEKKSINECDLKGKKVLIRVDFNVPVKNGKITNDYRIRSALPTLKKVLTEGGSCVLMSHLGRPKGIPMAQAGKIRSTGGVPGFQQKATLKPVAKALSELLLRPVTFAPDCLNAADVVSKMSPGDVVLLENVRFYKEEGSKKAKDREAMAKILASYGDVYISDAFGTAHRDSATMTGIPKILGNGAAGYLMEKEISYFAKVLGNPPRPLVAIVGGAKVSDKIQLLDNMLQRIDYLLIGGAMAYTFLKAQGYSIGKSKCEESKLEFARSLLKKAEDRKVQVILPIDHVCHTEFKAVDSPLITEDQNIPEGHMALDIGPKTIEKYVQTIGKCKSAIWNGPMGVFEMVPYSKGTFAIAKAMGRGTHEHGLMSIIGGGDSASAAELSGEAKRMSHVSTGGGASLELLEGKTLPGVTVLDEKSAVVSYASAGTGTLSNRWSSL
Ubiquitin carboxyl-terminal hydrolase 1 (Homo sapiens), sequence (O94782 whole entry, looked up): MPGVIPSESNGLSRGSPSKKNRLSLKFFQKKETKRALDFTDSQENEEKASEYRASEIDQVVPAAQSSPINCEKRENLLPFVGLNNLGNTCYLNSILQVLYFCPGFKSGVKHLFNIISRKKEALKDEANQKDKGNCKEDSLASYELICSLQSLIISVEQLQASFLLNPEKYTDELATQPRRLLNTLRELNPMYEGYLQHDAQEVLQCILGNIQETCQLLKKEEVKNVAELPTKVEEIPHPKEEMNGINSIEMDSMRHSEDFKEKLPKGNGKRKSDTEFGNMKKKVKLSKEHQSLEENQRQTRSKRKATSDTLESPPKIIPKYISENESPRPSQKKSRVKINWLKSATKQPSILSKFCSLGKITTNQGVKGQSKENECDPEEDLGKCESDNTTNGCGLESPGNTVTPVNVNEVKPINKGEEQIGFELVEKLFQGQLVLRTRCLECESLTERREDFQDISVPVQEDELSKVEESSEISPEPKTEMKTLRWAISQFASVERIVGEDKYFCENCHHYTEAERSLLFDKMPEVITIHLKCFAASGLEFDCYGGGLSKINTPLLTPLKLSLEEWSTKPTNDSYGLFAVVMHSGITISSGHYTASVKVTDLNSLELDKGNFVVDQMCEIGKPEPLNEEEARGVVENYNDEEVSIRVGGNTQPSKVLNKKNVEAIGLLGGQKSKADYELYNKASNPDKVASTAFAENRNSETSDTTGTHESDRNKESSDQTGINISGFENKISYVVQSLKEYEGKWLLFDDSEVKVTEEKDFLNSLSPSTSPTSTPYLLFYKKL
phosphoglycerate mutase (Leishmania major), sequence (Q4Q090 1-553): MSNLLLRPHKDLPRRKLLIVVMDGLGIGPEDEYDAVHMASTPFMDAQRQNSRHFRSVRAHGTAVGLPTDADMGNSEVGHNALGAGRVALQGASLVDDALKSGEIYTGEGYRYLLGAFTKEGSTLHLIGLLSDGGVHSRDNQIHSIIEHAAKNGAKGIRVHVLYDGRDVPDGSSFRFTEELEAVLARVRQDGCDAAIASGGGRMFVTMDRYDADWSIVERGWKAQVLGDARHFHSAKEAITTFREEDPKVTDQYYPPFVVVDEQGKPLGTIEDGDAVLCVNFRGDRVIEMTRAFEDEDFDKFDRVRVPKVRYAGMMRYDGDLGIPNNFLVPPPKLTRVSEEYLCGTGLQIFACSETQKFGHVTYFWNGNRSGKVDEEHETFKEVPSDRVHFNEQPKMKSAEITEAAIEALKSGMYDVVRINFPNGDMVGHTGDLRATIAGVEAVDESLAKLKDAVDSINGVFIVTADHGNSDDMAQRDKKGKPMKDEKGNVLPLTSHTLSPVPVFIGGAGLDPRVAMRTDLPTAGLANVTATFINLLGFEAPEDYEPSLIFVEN
Peptidyl-prolyl cis-trans isomerase NIMA-interacting 1 (Homo sapiens), sequence (Q13526 whole entry, looked up): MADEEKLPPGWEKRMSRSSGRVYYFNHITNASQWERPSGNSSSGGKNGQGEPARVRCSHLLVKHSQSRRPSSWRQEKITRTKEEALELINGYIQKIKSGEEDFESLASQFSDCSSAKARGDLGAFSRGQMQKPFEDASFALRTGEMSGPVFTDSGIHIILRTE

Row | SMILES | Potency [1] | Potency [2] | Potency [3] | Potency [4] | Potency [5] | Potency [6]
1 | NC(=S)c1ccc[n+]([C@@H]2O[C@@H](COP(=O)([O-])OP(=O)(O)OC[C@H]3O[C@@H](n4cnc5c(N)ncnc54)[C@H](OP(=O)(O)O)[C@@H]3O)C(O)C2O)c1 (stereo partly specified) | 19 µM (active) | inactive | inactive | inactive | inactive | 
2 | CCN(CC)c1ncnc2c1ncn2[C@@H]1O[C@H](COP(=O)(O)OP(=O)(O)C(Br)(Br)P(=O)(O)O)[C@@H](O)[C@H]1O |  | inactive | inactive | inactive | inactive | inactive
3 | NCC1OC(O[C@H]2[C@H](O)[C@@H](OC3C(O)C(N)CC(N)C3OC3OC(CO)C(O)C(O)C3N)O[C@@H]2CO)C(N)C(O)C1O (stereo partly specified) | inactive | inactive |  | inactive | inactive | 
4 | O=C1NC(=O)/C(=C/c2ccc3nccnc3c2)S1 | inactive | inactive |  | inactive | inactive | inactive
5 | O=P(O)(O)C(Cl)(Cl)P(=O)(O)O | 26.9 µM (active) | inactive |  | inactive | inactive | inactive
6 | O=C(/C=C/c1ccc(O)cc1)c1ccc(O)cc1O | inactive | inactive | 79.4 µM (active) |  | inactive | 
7 | NC[C@H]1O[C@@H](n2cnc3c(N)ncnc32)[C@H](O)[C@@H]1O | inactive | inactive | inactive | inactive | inactive | 
8 | OCC1O[C@H]([S-])[C@H](O)[C@@H](O)[C@@H]1O.[Au+] (stereo partly specified) | 4.26 µM (active) | 8.49 µM (active) | inactive |  |  | 
9 | CSc1nc(N)c2ncn([C@@H]3O[C@H](COP(=O)(O)OP(=O)(O)OP(=O)(O)O)[C@@H](O)[C@H]3O)c2n1 |  | inactive | inactive | inactive | inactive | inactive

— PubChem BioAssay (NCATS)
